This is one part of the list. No count for the full screen is at hand.

The test concerns the target furin, P09958. Nature of the test: furin cleavage Z-score vs untreated control; higher = more cleavage, active = 3.5 or more, inactive = 1 or less, 8 variable residues between constant flanks. As to the method: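 Multiplexed peptide-cDNA fusion cleavage assay. 8-mer variable peptides flanked by constant Cys-Ala (N-term) and Ala-Gly-Asn-Ala-Ser-Ala-Ser-Ala (C-term) and conjugated to a cDNA oligonucleotide were bead-immobilised via the N-terminus. They were treated with purified furin at a 1:10 enzyme:substrate ratio in 50 mM HEPES pH 7.5, 1 mM CaCl2, 100 mM NaCl for 7.5, 15 or 30 min. Released cDNA was counted by next-generation sequencing, and log counts versus no-furin controls were lowess-adjusted and converted to robust Z-scores.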

Chain of furin, P09958 (P09958 whole entry, the tested form may be a part): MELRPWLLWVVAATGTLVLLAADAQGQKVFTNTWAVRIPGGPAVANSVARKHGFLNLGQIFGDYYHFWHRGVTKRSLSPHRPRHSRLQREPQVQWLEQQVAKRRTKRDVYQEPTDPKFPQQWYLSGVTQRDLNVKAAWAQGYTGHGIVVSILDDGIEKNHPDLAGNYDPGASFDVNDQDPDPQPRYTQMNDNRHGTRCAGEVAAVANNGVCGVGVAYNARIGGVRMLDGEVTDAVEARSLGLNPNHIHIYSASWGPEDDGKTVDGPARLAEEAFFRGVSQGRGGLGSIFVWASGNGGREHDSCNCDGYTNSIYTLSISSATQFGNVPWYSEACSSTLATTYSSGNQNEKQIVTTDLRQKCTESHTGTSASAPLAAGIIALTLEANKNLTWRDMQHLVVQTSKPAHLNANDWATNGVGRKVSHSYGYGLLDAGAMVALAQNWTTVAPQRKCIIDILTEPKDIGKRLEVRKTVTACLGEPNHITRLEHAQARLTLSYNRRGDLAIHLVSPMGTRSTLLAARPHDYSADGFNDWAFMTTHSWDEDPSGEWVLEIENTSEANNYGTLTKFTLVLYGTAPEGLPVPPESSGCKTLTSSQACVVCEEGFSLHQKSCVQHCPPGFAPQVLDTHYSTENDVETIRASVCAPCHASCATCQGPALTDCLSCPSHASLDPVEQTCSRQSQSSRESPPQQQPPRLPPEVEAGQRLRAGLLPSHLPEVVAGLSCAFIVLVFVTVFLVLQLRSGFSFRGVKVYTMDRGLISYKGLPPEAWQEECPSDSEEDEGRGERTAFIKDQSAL

Take CADGPDGPEEAGNASASA [CS6]: the “furin cleavage Z-score” value runs as follows: (7.5 min) -0.625 (inactive); (15 min) -0.697 (inactive); (30 min) 0.000165 (inactive).
The like results for CAVSVIPTSGAGNASASA [HC872] were, in that order, -1.15 (inactive), -1.43 (inactive) and -0.759 (inactive).
The matching figures for CALALLSCLTAGNASASA [HC250]: 0.23 (inactive), 0.192 (inactive) and 0.0802 (inactive).
The matching figures for CADAAARVTAAGNASASA [HC1130]: -0.857 (inactive), -0.374 (inactive) and -0.0041 (inactive).
Consider CADAARVARFAGNASASA [FS-220], for which the “furin cleavage Z-score” value runs as follows: (7.5 min) 1.88; (15 min) 3.12; (30 min) 3.56 (active).
CAASPRVARFAGNASASA [FS-1586]: the “furin cleavage Z-score” value (7.5 min) is 7.18 (active), the “furin cleavage Z-score” value (15 min) was 7.05 (active) and the “furin cleavage Z-score” value (30 min) was 9.24 (active).
Regarding CASCQRRTRFAGNASASA [FS-379], the “furin cleavage Z-score” value by setting is: (7.5 min) -0.682 (inactive); (15 min) 1.81; (30 min) 2.4.
The matching figures for CAAGHAVGIFAGNASASA [HC747]: 0.991 (inactive), -0.922 (inactive) and -0.149 (inactive).
For CAASIRHARFAGNASASA [FS-580], the “furin cleavage Z-score” value is, setting by setting: (7.5 min) 4.24 (active); (15 min) 6.42 (active); (30 min) 7.16 (active).
Take CAASHRSTRFAGNASASA [FS-1309]: the “furin cleavage Z-score” value was 0.749 (inactive) (7.5 min), 3.07 (15 min) and 5.05 (active) (30 min).
Regarding CAEVTCHRPSAGNASASA [HC2358], the “furin cleavage Z-score” value is 0.503 (inactive) (7.5 min), 1.09 (15 min) and -0.419 (inactive) (30 min).
The matching figures for CASTPCSCHLAGNASASA [HC2540]: -2.32 (inactive), -0.121 (inactive) and -0.978 (inactive).
The matching figures for CAVVCCSMPYAGNASASA [HC2079]: 1.07, 1.5 and 0.76 (inactive).
As for CAMEECSQHRAGNASASA [HC1773], the “furin cleavage Z-score” value (7.5 min) is 0.467 (inactive), the “furin cleavage Z-score” value (15 min) was 0.921 (inactive) and the “furin cleavage Z-score” value (30 min) came to 2.83.
With CAAQQTRGLLAGNASASA [HC677], the “furin cleavage Z-score” value is -1.39 (inactive) (7.5 min), -0.431 (inactive) (15 min) and 0.105 (inactive) (30 min).
As for CARRARQARRAGNASASA [FS-1071], the “furin cleavage Z-score” value (7.5 min) is -0.692 (inactive), the “furin cleavage Z-score” value (15 min) is 0.798 (inactive) and the “furin cleavage Z-score” value (30 min) worked out at 2.53.
The like results for CAIKARAACRAGNASASA [HC1519] were, in that order, 0.264 (inactive), -0.0832 (inactive) and 0.862 (inactive).
In the case of CAPRARAARRAGNASASA [FS-1550], the “furin cleavage Z-score” value runs as follows: (7.5 min) 4.8 (active); (15 min) 6.53 (active); (30 min) 7.08 (active).
The like results for CARRARASDRAGNASASA [FS-2176] were, in that order, 3.3, 2.19 and 4.92 (active).
For CASLRAFTEAAGNASASA [HC1538], the “furin cleavage Z-score” value was -0.614 (inactive) (7.5 min), -1.13 (inactive) (15 min) and 0.282 (inactive) (30 min).
Consider CAYLARNARIAGNASASA [FS-319], for which the “furin cleavage Z-score” value is -0.614 (inactive) (7.5 min), -1.5 (inactive) (15 min) and 0.218 (inactive) (30 min).
On to CAEINRPRRIAGNASASA [FS-156], for which the “furin cleavage Z-score” value runs as follows: (7.5 min) 0.686 (inactive); (15 min) -0.166 (inactive); (30 min) 0.217 (inactive).
In the case of CANKNRLRRIAGNASASA [FS-696], the “furin cleavage Z-score” value (7.5 min) turned out to be 2.17, the “furin cleavage Z-score” value (15 min) was found to be 3.21 and the “furin cleavage Z-score” value (30 min) is 3.66 (active).
On to CAVGSKQRRIAGNASASA [FS-631], for which the “furin cleavage Z-score” value is -0.93 (inactive) (7.5 min), -0.511 (inactive) (15 min) and -0.419 (inactive) (30 min).
The like results for CATLGRHRRIAGNASASA [FS-305] were, in that order, 0.637 (inactive), 4.75 (active) and 4.61 (active).
The like results for CASLVRNRRIAGNASASA [FS-626] were, in that order, 3.81 (active), 7.06 (active) and 7.84 (active).
The like results for CALYNRTRRIAGNASASA [FS-61] were, in that order, -0.475 (inactive), 0.0321 (inactive) and 0.723 (inactive).
On to CAGLSRHRRIAGNASASA [FS-1329], for which the “furin cleavage Z-score” value (7.5 min) is 4.21 (active), the “furin cleavage Z-score” value (15 min) is 4.36 (active) and the “furin cleavage Z-score” value (30 min) is 4.6 (active).

The record behind these values is the supplement of paper PMC3545927.
